From PubChem
A selection: hits, their analogues and other compounds. The true share with any hit is near 0.92%.
AGP1-GFP MLPCN – modulators of TOR pathway AGP1-GFP in S. cerevisiae; GFP response vs DMSO, % at 10 µM; 0.02% of 320,000 active; S. cerevisiae AGP1-GFP multiplex flow cytometry, 3 h; GFP as percent of DMSO wells;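 active = GFP response relative to DMSO above a set limit, near screen average plus 3 SD, cut at about 150% in these data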;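 also: median GFP channel fluorescence of the gated AGP1 strain per well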
RPL19A-GFP yeast – modulators of TOR pathway RPL19A-GFP in S. cerevisiae; AID 2025; S. cerevisiae RPL19A-GFP strain, flow cytometry, 3 h; active compounds read low; percent response vs DMSO, % at 10 µM; 0.3% of 330,000 active;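 active = percent response vs DMSO below 50%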;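 also: median channel GFP fluorescence of the barcoded RPL19A-GFP strain; ratio of sample median GFP to plate DMSO average so 100% = DMSO; lower means less RPL19A-GFP as with rapamycin TOR inhibition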
LAP4-GFP MLPCN – yeast TOR pathway LAP4-GFP modulation; S. cerevisiae LAP4-GFP multiplex, flow cytometry GFP, 3 h; median GFP as percent of DMSO wells; GFP response vs DMSO, % at 10 µM; 0.34% of 320,000 active; AID 2023;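 active = GFP response vs DMSO above a set limit, about the screen mean plus 3 SD, cut at about 150% in these data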
MEP2 TOR yeast – yeast TOR pathway MEP2-GFP modulation; AID 2016; 0.51% of 330,000 active; S. cerevisiae MEP2-GFP strain, flow cytometry GFP, 3 h; 100% = DMSO control level; GFP response vs DMSO, % at 10 µM;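 active = GFP response versus DMSO above a set limit, roughly screen mean plus 3 SD, cut at about 180% in these data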;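 also: median GFP fluorescence of the barcode-gated MEP2-GFP cells per well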
CIT2-GFP yeast – alters CIT2-GFP fluorescence in TOR pathway yeast screen. AID 2029. 0.065% of 320,000 active. GFP response vs DMSO, % at 10 µM. S. cerevisiae CIT2-GFP strain, flow cytometry, 3 h; 100 means same as DMSO wells;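 active = GFP response relative to DMSO above a set limit, near the screen mean plus 3 SD, cut at about 150% in these data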;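 also: ratio of well median GFP fluorescence to mean of DMSO wells on the plate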
LAP4 cherry2 – reconfirmed LAP4-GFP TOR pathway modulator in yeast. AID 2621. 20% of 590 active. GFP response vs DMSO, % at 10 µM. S. cerevisiae LAP4-GFP strain, flow cytometry GFP, 3 h. shares compounds with LAP4-GFP MLPCN;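 active = GFP signal as percent of the solvent control above about 150%, meaning raised reporter expression, limit read from the data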;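 also: ratio of well median GFP fluorescence to plate DMSO mean so 100% = DMSO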
MEP2-GFP pick2 – reconfirmed MEP2-GFP TOR pathway modulator in yeast | shares compounds with LAP4-GFP MLPCN | S. cerevisiae MEP2-GFP strain, flow cytometry GFP, 3 h | GFP response vs DMSO, % at 10 µM | 10% of 590 active | AID 2622;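 active = GFP signal above 150% of the solvent control wells, that is a rise of more than half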;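 also: median channel GFP fluorescence of all gated yeast cells per well; ratio of median GFP to plate DMSO average so 100% = DMSO level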
RPL19A-GFP pick2 – second confirmation of modulators of TOR reporter RPL19A-GFP in yeast; GFP response vs DMSO, % at 10 µM; S. cerevisiae RPL19A-GFP strain, flow cytometry GFP, 3 h; active compounds read low; 100% means same as DMSO wells; AID 2623; 3% of 590 active; shares compounds with LAP4-GFP MLPCN;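 active = under 65% GFP response relative to DMSO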;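 also: median GFP channel fluorescence per well over the all cells gate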
CIT2-GFP pick2 – second confirmation of modulators of TOR reporter CIT2-GFP in yeast. GFP response vs DMSO, % at 10 µM. S. cerevisiae CIT2-GFP strain, flow cytometry GFP, 3 h; DMSO control wells read 100%. shares compounds with LAP4-GFP MLPCN. AID 2624. 8% of 590 active;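 active = GFP response vs DMSO above about 150%, limit read from the data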;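 also: median green fluorescence per well over all gated yeast cells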
AGP1 GFP CP2 – reconfirmed modulator of AGP1-GFP TOR reporter in yeast. shares compounds with LAP4-GFP MLPCN. S. cerevisiae AGP1-GFP strain, flow cytometry GFP, 3 h. percent response vs DMSO, % at 10 µM. 590 tested, under 10 active;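 active = over 150 percent of DMSO response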;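 also: median GFP channel fluorescence over all cells without mother daughter split; sample median GFP divided by mean DMSO control so 100% equals DMSO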
Yeast autofluor – counter-screen for compound autofluorescence in yeast s288c cells | shares compounds with LAP4-GFP MLPCN | S. cerevisiae s288c, 520 nm autofluorescence, flow cytometry, 3 h; active compounds read high; zero means same as solvent-only cells | fluorescence change (kMESF span) at 33 µM | 610 tested, under 10 active;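 active = fluorescence span over the dose series, or activity score, above about 33, limit read from the data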
s288c autofl DR – TOR screen hit shows autofluorescence in yeast s288c; S. cerevisiae s288c parental, compound autofluorescence, flow cytometry, 3 h; shares compounds with LAP4-GFP MLPCN; fluorescence change (span) at 33 µM; 110 tested, under 10 active;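 active = fluorescence change span, or the activity score built from it, above 25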
TORC1 bypass gr – wildtype yeast growth loss with TORC1 bypass cells unaffected; shares compounds with LAP4-GFP MLPCN; growth rating (0-3) at 30 µM; S. cerevisiae BY4741 spot growth rating, 48-72 h; active compounds read low; 120 tested, under 10 active;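 active = growth rating at most 1 for wild type yeast while the TORC1 bypass strain still grows fully, rated 3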
Numbers without * were called inactive; ? = inconclusive; . = not tested or not shown; [ ] = remark or other dose.

SMILES	AGP1-GFP MLPCN	RPL19A-GFP yeast	LAP4-GFP MLPCN	MEP2 TOR yeast	CIT2-GFP yeast	Yeast autofluor	others
Cc1cc([N+](=O)[O-])nn1CC(=O)NCc1ccc(Cl)cc1	102	101	96	101	101	.
Cc1ccc2nc(/C(C#N)=C/c3ccc(O)c(O)c3)[nH]c2c1	109	115	148	189*	150*	0.41
N/C(Cc1ccc(Cl)cc1)=N\OC(=O)c1cccc2ccccc12	74	91	196*	118	125	1.7	s288c autofl DR=0.89;TORC1 bypass gr=3
C[C@@]12C(=O)OC(=O)[C@]1(C)C1CCC2O1	71	91	189*	95	67	1.7	LAP4 cherry2=213*;MEP2-GFP pick2=150;RPL19A-GFP pick2=101;CIT2-GFP pick2=92;AGP1 GFP CP2=83
O=C(C#Cc1ccccc1)c1cccc([N+](=O)[O-])c1	99	77	202*	95	92	0.31
CN(C)C(=O)CN(C)S(=O)(=O)c1ccc(Cl)cc1	100	98	101	96	104	.
O=C(Nc1ccccc1)O/N=C/c1ccncc1	110	105	110	116	109	.
O=C(C[n+]1cc(Br)cc2ccccc21)c1ccc(Br)cc1	109	108	98	107	102	.
CCN(CC)S(=O)(=O)c1cc(NC(=O)C2CSC3(C)CCC(=O)N23)ccc1C (stereo unspecified)	107	107	116	99	94	.
O=S(=O)(NCC1CCN(Cc2ccccc2)CC1)c1ccccc1C(F)(F)F	106	104	103	99	105	.
O=C(CN1C(=O)NC2(CCCC2)C1=O)N1CCN(S(=O)(=O)c2cc(Cl)ccc2Cl)CC1	98	95	101	100	105	.
O=c1oc2cc(Oc3ccc(C(F)(F)F)cc3[N+](=O)[O-])ccc2c2c1CCC2	100	103	91	96	104	.
CCCCc1nnc(NC(=O)CSCc2cc(=O)n3cc(C)sc3n2)s1	106	102	102	101	114	.
Cc1ccc(Cl)cc1NC(=O)CN1C(=O)NC(C)(C2CC2)C1=O (stereo unspecified)	102	84	151*	108	99	.	LAP4 cherry2=102;MEP2-GFP pick2=103;RPL19A-GFP pick2=99;CIT2-GFP pick2=106;AGP1 GFP CP2=102
NC(=O)C1CCN(C(=O)CCCCCn2c(=O)[nH]c3ccsc3c2=O)CC1	?	22*[may fluoresce violet]	83	222*[may fluoresce violet]	?	.
CSc1nnc(-c2ccc(S(=O)(=O)N3CCCCC3)cc2)o1	12	84	87	125	?	.
Cc1ccc(C)c(OCCC(=O)Nc2cccc(S(=O)(=O)N3CCCCC3)c2)c1	99	99	102	107	97	.
CN1C(=S)SC(C)(C)C1N(O)C(=O)Nc1ccc(Cl)cc1 (stereo unspecified)	101	99	99	98	.	.
